Measurements: PubChem BioAssay (NCATS)
Several values for one entry are separate records, joined by “and”; a condition that tells them apart may be missing. Equal values may be shown once. Inconclusive results are not listed. Activity calls are given as the source filed them. Unless noted, calls come from the whole dose curve; as a rule, active = well fitted curve in the direction sought with a large enough effect; inconclusive = small, poorly fitted or top-dose-only effect, or another doubt; inactive = no such curve, though single readings can be large; an effect the other way counts as inactive or inconclusive.

What was measured:
[1] = tested on: Zika virus NS2B-NS3 protease (linked construct); experiment: Primary screen NINDS Rhodamine qHTS for Zika virus inhibitors (AID 1347160); note: nearly all actives have a fitted effect of over 55% in size; note: potency is the fitted concentration of half-maximal effect
Method in brief: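 Kinetic fluorescence (Ex 480 nm, Em 540 nm) over 15 min with 1.5 microM Rhodamine110 peptide and 25 nM linked protease.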

[2] = Primary qHTS for inhibitors of nuclear receptor binding SET domain protein 2 (NSD2) in an isogenic RCH-ACV NSD2 p.E1099K mutant (9B) (AID 1645876); note: nearly all actives have a fitted effect of over 70% in size; note: potency is the fitted concentration of half-maximal effect
[3] = target: Glutathione peroxidase 1 (Homo sapiens) (UniProt P07203); experiment: Primary qHTS Assay for Inhibitors of Recombinant Selenoprotein Glutathione Peroxidase 1 (GPX1) (AID 1845191); note: nearly all actives have a fitted effect of over 65% in size
Method in brief: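 GR-coupled assay: compounds preincubated 30 min at room temperature with GPX1, then reaction started with CHP; final 10 nM GPX1, 1 mM GSH, 0.5 mM CHP, 0.5 mM NADPH, 100 nM GR, 0.01% BSA, pH 7.5 Tris buffer. NADPH fluorescence (340/450 nm) read at 0 and 15 min.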

[4] = target: Phospholipid hydroperoxide glutathione peroxidase GPX4 (Homo sapiens) (UniProt P36969); experiment: Primary qHTS Assay for Inhibitors of Recombinant Selenoprotein Glutathione Peroxidase 4 (GPX4) (AID 1845192); details: outcome: dose series up to 50 µM unless noted; note: nearly all actives have a fitted effect of over 65% in size
Method in brief: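 GR-coupled assay: recombinant GPX4 preincubated 30 min with compound at room temperature; final 200 nM GPX4, 1 mM GSH, 0.5 mM cumene hydroperoxide, 0.5 mM NADPH, 100 nM GR, 0.01% BSA, pH 7.5 Tris. NADPH fluorescence (340/450 nm) read at 0 and 15 min.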

[5] = target: Luciferin 4-monooxygenase (Photinus pyralis) (UniProt P08659); experiment: Primary firefly luciferase (FLuc) qHTS assay for identification of artifact compounds. (AID 1845220); note: nearly all actives have a fitted effect of over 60% in size
Method in brief: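 Enzymatic FLuc inhibition assay: compounds pre-exposed to luciferin/ATP (10 uM each) for 15 min, then purified P. pyralis enzyme at 10 nM added. Read-out: luminescence at 5 min.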

[6] = Primary fluorescence-based thiol-reactive (MSTI) qHTS assay for identification of artifact compounds. (AID 1845221);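 note: thiol-reactive compounds lower the probe fluorescence signal; nearly all actives have a fitted effect of over 65% in size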
Method in brief: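 A multi-concentration qHTS design tested compounds against 4 uM MSTI, pH 7.4 phosphate-buffered saline. Plates were protected from light for 1 h at room temperature before imaging fluorescence.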

[7] = tested on: Nanoluciferase (engineered Oplophorus gracilirostris luciferase); experiment: Primary Nanoluciferase (NLuc) qHTS assay for identification of artifact compounds. (AID 1845222);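 note: NLuc secreted into diluted conditioned medium of S16 cells; 0% = DMSO and -100% = no enzyme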
Method in brief: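 S16 cell supernatant NLuc, 1:55; cpds qHTS; 15 min RT dark; Nano-Glo substrate 1:100, 5 min; luminescence; Hill fit of % inhibition.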

[8] = Primary redox qHTS assay for identification of artifact compounds. (AID 1845223);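 note: 0% = DMSO and 100% = reference compound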
Method in brief: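 Amplex Red (25 uM) and HRP (250 mU/mL) in HBSS, with compounds for 15 min, then 250 uM DTT for 30 min, room temperature, dark. Fluorescence 525/598 nm read; normalized to DMSO and 10 uM DA3003; Hill fit.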

[9] = tested on: CASKI; experiment: Primary qHTS to identify gynecologic anti-cancer compounds using libraries of approved drugs and bioactive compounds (AID 1345084); details: Gynecologic cancer cell panel viability, ATPlite luminescence, 48 h; series mostly up to 57.5 µM; note: nearly all actives have a fitted effect of over 55% in size; note: potency is the fitted concentration of half-maximal effect
Method in brief: (§1)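 ATP-based viability (ATPlite), 1,000 cells/well, 16 h pre-incubation, 48 h compound at 37 C, 5% CO2, 15 min RT before read.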

[10] = tested on: HeLa; experiment: as above; details: Gynecologic cancer cell panel viability, ATPlite luminescence, 48 h; series mostly up to 57.5 µM
Method in brief: as §1

[11] = tested on: Hek293T; experiment: as above; details: Gynecologic cancer cell panel viability, ATPlite luminescence, 48 h, control line for the selectivity index; series mostly up to 57.5 µM
Method in brief: as §1

[12] = Primary qHTS for inhibitors of nuclear receptor binding SET domain protein 2 (NSD2) in an RCH-ACV wild type WT cells (2C) (AID 1645877); note: nearly all actives have a fitted effect of over 70% in size; note: potency is the fitted concentration of half-maximal effect
[13] = tested on: C33A; experiment: Primary qHTS to identify gynecologic anti-cancer compounds using libraries of approved drugs and bioactive compounds (AID 1345084); details: Gynecologic cancer cell panel viability, ATPlite luminescence, 48 h; series mostly up to 57.5 µM; note: nearly all actives have a fitted effect of over 55% in size; note: potency is the fitted concentration of half-maximal effect
Method in brief: as §1

[14] = tested on: Es-2; experiment: as above; details: Gynecologic cancer cell panel viability, ATPlite luminescence, 48 h; series mostly up to 57.5 µM
Method in brief: as §1

[15] = tested on: JEG-3; experiment: as above; details: Gynecologic cancer cell panel viability, ATPlite luminescence, 48 h; series mostly up to 57.5 µM
Method in brief: as §1

[16] = tested on: OV90; experiment: as above; details: Gynecologic cancer cell panel viability, ATPlite luminescence, 48 h; series mostly up to 57.5 µM
Method in brief: as §1

[17] = tested on: Tov-21-G; experiment: as above; details: Gynecologic cancer cell panel viability, ATPlite luminescence, 48 h; series mostly up to 57.5 µM
Method in brief: as §1

[18] = tested on: Tov112D; experiment: as above; details: Gynecologic cancer cell panel viability, ATPlite luminescence, 48 h; series mostly up to 57.5 µM
Method in brief: as §1

[19] = target: Calcium and integrin-binding protein 1 (Homo sapiens) (UniProt Q99828); experiment: Primary qHTS for Identification of Calcium Integrin Binding Protein 1 (CIB1) Competitor (AID 1508620);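 note: GST tagged CIB1 binding a fluorescein labelled alphaIIb integrin peptide tracer; top concentration of the series differs between compounds; % is set by controls: 0 for no effect and ±100 for the full control effect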
Method in brief: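 Fluorescence polarization competition: GST-tagged CIB1 (1 uM final) preincubated with compound 15 min at room temperature, then FITC-labelled alphaIIb peptide (100 nM final) added. After 15 min at room temperature, polarization read at Ex 480/Em 540.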

[20] = qHTS drug screen for cell cycle checkpoint inhibitors in PARPi-resistant BRCA-mutant ovarian cancer cell lines. (AID 1963452; calls by dose curve); details: PEO1/OlaR viability, CellTiter-Glo luminescence, 96 h, stronger effect = lower value
Method in brief: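 PEO1, PEO4 and PEO1/OlaR ovarian cancer cells, 600 per well, exposed 96 h at 37C to a dilution series. Viability read by CellTiter-Glo luminescence, normalized to DMSO and empty wells; activity summarized as Z-AUC.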

Sequence of Calcium and integrin-binding protein 1 (Homo sapiens) (Q99828 whole entry, looked up): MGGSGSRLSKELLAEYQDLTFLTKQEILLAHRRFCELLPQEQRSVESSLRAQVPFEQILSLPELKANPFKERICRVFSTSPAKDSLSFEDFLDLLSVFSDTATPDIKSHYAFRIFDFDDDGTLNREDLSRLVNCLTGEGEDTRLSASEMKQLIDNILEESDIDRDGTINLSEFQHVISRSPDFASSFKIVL
Sequence of Phospholipid hydroperoxide glutathione peroxidase GPX4 (Homo sapiens) (P36969 whole entry, looked up): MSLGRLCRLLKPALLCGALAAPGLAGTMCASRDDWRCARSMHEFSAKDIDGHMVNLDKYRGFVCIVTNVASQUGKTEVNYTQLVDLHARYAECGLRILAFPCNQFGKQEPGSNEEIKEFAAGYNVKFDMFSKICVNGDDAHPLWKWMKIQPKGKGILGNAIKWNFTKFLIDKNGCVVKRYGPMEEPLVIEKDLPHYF
Sequence of Glutathione peroxidase 1 (Homo sapiens) (P07203 whole entry, looked up): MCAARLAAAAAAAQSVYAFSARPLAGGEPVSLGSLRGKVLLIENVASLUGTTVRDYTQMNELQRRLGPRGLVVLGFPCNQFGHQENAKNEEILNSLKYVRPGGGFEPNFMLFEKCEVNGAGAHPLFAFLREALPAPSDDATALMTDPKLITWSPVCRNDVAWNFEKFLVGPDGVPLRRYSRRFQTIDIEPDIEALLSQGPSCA

CC1OC2O[C@H]3[C@@H](OCC(O)[C@H]3O)OC(=O)C34CCC(C)(C)CC3C3=CCC5C6(C)CC(O)C(OC7OC(CO)C(O)C(O)C7O[C@@H]7OC[C@H](OC(=O)CC(C)(O)CC(=O)OC1C(OC1OCC(O)C(O)C1O)C2O)[C@@H](O)[C@H]7O)C(C)(CO)C6CCC5(C)C3(C)CC4 (some centres not stated)
inactive: Potency [1] | Potency [3] | Potency [4] | Potency [5] | Potency [6] | Potency [7] | Potency [8] | Potency [9] | Potency [10] | Potency [11]
active: Potency [2] 8.93 µM

CC1(C)SC2C(NC(=O)[C@H](NC(=O)N3CCNC3=O)c3ccccc3)C(=O)N2C1C(=O)O (some centres not stated)
inactive: Potency [2] | Potency [12] | Potency [3] | Potency [4] | Potency [5] | Potency [6] | Potency [7] | Potency [13] | Potency [9] | Potency [14] | Potency [10] | Potency [11] | Potency [15] | Potency [16] | Potency [17] | Potency [18]

CCCCOc1ccc(-c2cncc(C(=O)NCc3cccnc3N3CCOCC3)c2)cc1Cl
inactive: Potency [1] | outcome [19] | Potency [2] | Potency [12] | Potency [3] | Potency [4] | Potency [5] | Potency [6] | Potency [7] | Potency [8] | Potency [13] | Potency [9] | Potency [14] | Potency [10] | Potency [11] | Potency [15] | Potency [16] | Potency [17] | Potency [18]

CN(C)CCCNc1nc(CN2CCN(C(c3ccc(Cl)cc3)c3ccc(Cl)cc3)CC2)nc2ccccc12
active: Potency [2] 9.16 µM | Potency [12] 7.28 µM
inactive: Potency [1] | outcome [19] | Potency [4] | Potency [5] | Potency [6] | Potency [7] | Potency [8] | Potency [13] | Potency [9] | Potency [14] | Potency [10] | Potency [11] | Potency [15] | Potency [17] | Potency [18]

CN(CC(=O)N(Cc1ccc(C2CCCCC2)cc1)c1ccc(C(=O)O)cc1)S(=O)(=O)c1c(F)c(F)c(F)c(F)c1F
inactive: outcome [19] | Potency [3] | Potency [4] | Potency [5] | Potency [6] | Potency [7] | Potency [8] | Potency [14]
active: Potency [1] 2.82 µM | Potency [2] 7.28 µM | Potency [15] 25.1 µM

O=C(c1ccc(F)c(F)c1Nc1ccc(I)cc1F)N1CC(O)([C@@H]2CCCCN2)C1
inactive: Potency [1] | outcome [19] | Potency [3] | Potency [4] | Potency [5] | Potency [6] | Potency [7] | Potency [8] | Z-AUC [20] -1.02 | Potency [10] | Potency [15]
active: Potency [2] 14.8 µM | Potency [12] 14.5 µM and 14.8 µM
-0.911: Z-AUC ([20]; measured here: PEO1 parental Z-AUC)
-1.32: Z-AUC ([20]; measured here: PEO4 Z-AUC)

COc1ccc(C(=O)N(CCC(C)C)Cc2nc(C)c(C)n2Cc2ccccc2C)c(OC)c1
active: Potency [2] 11.5 µM | Potency [12] 11.5 µM
inactive: Potency [1] | outcome [19] | Potency [3] | Potency [4] | Potency [5] | Potency [7] | Potency [8] | Potency [13] | Potency [9] | Potency [14] | Potency [10] | Potency [11] | Potency [15] | Potency [16] | Potency [17] | Potency [18]

CN([C@H]1c2cc(OCCCC(F)(F)F)ccc2OC(C)(C)[C@@H]1O)S(C)(=O)=O
inactive: Potency [1] | Potency [5] | Potency [6] | Potency [7] | Potency [8] | Potency [13] | Potency [9] | Potency [14] | Potency [10] | Potency [11] | Potency [15] | Potency [16] | Potency [17] | Potency [18]

Cc1ccn(-c2cc(Cl)ccc2[C@@H](Oc2cc(-c3ccc(C[C@H](N)C(=O)O)cc3)nc(N)n2)C(F)(F)F)n1
active: Potency [1] 22.4 µM
inactive: outcome [19] | Potency [3] | Potency [5] | Potency [6] | Potency [8] | Potency [13] | Potency [9] | Potency [14] | Potency [10] | Potency [11] | Potency [15] | Potency [16] | Potency [17] | Potency [18]

CC(C)n1cnc2c(Nc3cccc(Cl)c3)nc(NCCO)nc21
active: Potency [2] 11.5 µM
inactive: Potency [1] | outcome [19] | Potency [3] | Potency [4] | Potency [5] | Potency [6] | Potency [7] | Potency [13] | Potency [9] | Potency [14] | Potency [10] | Potency [11] | Potency [15] | Potency [16] | Potency [18]
